The record followed here is PubChem BioAssay (NCI).

Experiment in all cases: NCI-60 one-dose screen, 48 h (100 = growth as untreated, 0 = no growth, -100 = all killed)
Conditions in all cases: 10 µM unless noted

Assay [1] has as its system SR leukemia.
Assay [2] deals with RPMI-8226 leukemia.
Assay [3] relates to OVCAR-8 ovarian.
Assay [4] has as its system OVCAR-5 ovarian.
For assay [5], the system named is OVCAR-4 ovarian.
The subject of assay [6] is SK-OV-3 ovarian.
The test system of assay [7] is IGROV1 ovarian.
The test system of assay [8] is OVCAR-3 ovarian.
The subject of assay [9] is HS 578T breast.
In assay [10] the test system is NCI/ADR-RES ovarian.
The test system of assay [11] is T-47D breast.
Assay [12] concerns BT-549 breast.
For assay [13], the system named is SW-620 colon.
In assay [14] the test system is MCF7 breast.
Assay [15] deals with HCT-116 colon.
Assay [16] relates to HCC-2998 colon.
Assay [17] concerns KM12 colon.
Assay [18] relates to MDA-MB-435 melanoma.

About 83,000 compounds went through this panel and 20% of them were active in at least one assay; those are over-represented in the sample as a whole.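 The test compound was applied at a single concentration to cells in 96-well plates for 48 hours, and percent growth was recorded.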 A number with no mark means an inactive call. Active and inactive are the calls of the source. Rule for the calls: active = growth percent below 10; inactive = the rest.

With `NS(=O)(=O)c1ccc(C(=O)NN2C(=O)c3ccccc3C2=O)cc1`, the growth was 105% in [1]; 109% in assay [2]; 107% in assay [3]; 110% in [4]; 113% in assay [5]; 117% in [6]. In addition, the growth in [7] was 113%; in [8], 108%; in assay [9], 102%; in assay [10], 112%; in assay [11] it was 98.4%; in assay [12], 109%. Besides, the growth is 104% in assay [13]; 96.1% in assay [14]; 110% in [15]; 108% in assay [16]; 102% in assay [17].

With `COCCn1cc(-c2nc(-c3c[nH]c4ncccc34)cs2)c2ccccc21`, the growth was 18.4% in assay [1]; 43.3% in assay [2]; 81% in assay [3]; 43.7% in assay [4]; 15.2% in [5]; 54.8% in [6]. The growth is 36% in assay [7]; 13.6% in [8]; 47.4% in [9]; 69.1% in [10]; 43.2% in assay [12]; 7.74% (active) in [18]. For the same compound, the growth in [13] was 68.6%; in assay [14], 9.03% (active); in assay [15] it was 66.5%; in [16], 34.4%; in [17], 16.4%.

For `CCOC(=O)NCCCC(=O)NCCc1ccccc1`, the growth in assay [1] is 106%; in assay [2], 110%; in assay [3], 104%; in assay [4], 118%; in [5], 107%; in assay [6], 108%. The growth is 106% in assay [7]; 108% in assay [8]; 106% in assay [9]; 104% in assay [10]; 110% in assay [12]; 109% in [18]. The growth in [13] is 111%; in assay [14], 97.8%; in assay [15], 97.6%; in [16] it was 99.1%; in assay [17] it was 96.6%.

With `Cc1ccc(S(=O)(=O)N2CCCN(c3nc(-c4ccccc4)nc4nc(-c5ccccc5)oc34)CC2)cc1`, the growth in assay [1] is 92.2%; in assay [2] it was 89.6%; in assay [3], 95.4%; in [4], 105%; in [5] it was 103%; in assay [6], 107%. Also, the growth is 90.2% in assay [7]; 114% in assay [8]; 103% in [9]; 102% in assay [10]; 117% in assay [12]; 104% in [18]. For the same compound, the growth in assay [13] is 111%; in [14] it was 93.4%; in assay [15], 104%; in assay [16] it was 107%; in [17], 109%.

`C=CC(CC(c1ccccc1)(c1ccccc1)c1ccccc1)N(CC)CC` (stereo not drawn): the growth is -6.97% (active) in assay [1]; 38.2% in assay [2]; 94% in [3]; 72.5% in assay [4]; 67.5% in assay [5]; 72.5% in [6]. Besides, the growth in assay [7] was 77%; in assay [8], 70.1%; in [9], 82.1%; in [10], 66.1%; in [11], 59.3%; in [12], 64.4%. For the same compound, the growth in assay [13] is 55.4%; in [14] it was 73%; in assay [15], 43.9%; in [16], 69%; in [17] it was 58.8%.

Regarding `COc1ccc(N=C2NN=C(c3c[nH]c4ccccc34)CS2)cc1OC`, the growth in assay [1] was 93.6%; in assay [2], 17%; in assay [3], 71.7%; in assay [4] it was 74.6%; in assay [5], 69.2%; in [6], 67.7%. The growth is -32.4% (active) in assay [7]; -9.06% (active) in assay [8]; 52.8% in [9]; 17.7% in [10]; 57.5% in assay [11]; -0.386% (active) in assay [12]. Besides, the growth in assay [13] was 50.4%; in [14], 42.1%; in assay [15], 39.1%; in assay [16], 71.7%; in assay [17], 23.7%.

As to `O=c1c2ccccc2n(C[C@H]2CO2)c2ccccc12`, the growth in assay [1] is 8.95% (active); in assay [2], 1.45% (active); in [3], 4.1% (active); in assay [4], -12.7% (active); in [5], 7.68% (active); in assay [6] it was -13.5% (active). Moreover, the growth in assay [7] is -52.3% (active); in [8], -19.7% (active); in [9], 6.14% (active); in [10], -14.3% (active); in assay [11], 12.6%; in assay [12], -4.38% (active). In addition, the growth in assay [13] is 0.352% (active); in assay [14], -4.75% (active); in assay [15], 2.21% (active); in assay [16], -70% (active); in assay [17] it was -16.4% (active).

In the case of `O=C(O)CC(C(=O)O)/C(=C\c1ccccc1)c1ccccc1` (stereo not drawn), the growth in [1] was 105%; in assay [2], 102%; in assay [3], 100%; in assay [4] it was 104%; in assay [5], 107%; in [6], 97.4%. The growth was 120% in assay [7]; 113% in assay [8]; 105% in assay [9]; 110% in [10]; 93.1% in [11]; 122% in assay [12]. Further, the growth in assay [13] was 103%; in assay [14], 94.7%; in assay [15], 119%; in assay [16] it was 108%; in assay [17], 108%.

`Cc1cc(N2CCN(CC(=O)Nc3ccc4c(ccn4Cc4ccccc4)c3)CC2)nc(N2CCOCC2)n1`: the growth is 107% in assay [1]; 67% in [2]; 68.2% in [3]; 97.9% in [4]; 84.4% in assay [5]; 81.9% in assay [6]. Also, the growth in assay [7] is 76.8%; in assay [8] it was 89.3%; in assay [9], 82.8%; in assay [10], 79.4%; in [11], 59.6%; in assay [12] it was 81.5%. Also, the growth in assay [13] was 95%; in assay [14] it was 79.8%; in assay [15] it was 72.5%; in assay [16] it was 119%; in assay [17], 91.3%.
